Assay results taken from PubChem BioAssay (NCATS).
Activity calls are given as the source filed them. No rule for the calls is given here.

Settings: Ebola virus entry assay, blue channel fluorescence

Structure (SMILES)	AC50	outcome
O=C(Nc1ccccc1)OCC(CN1CCCCC1)OC(=O)Nc1ccccc1 (stereo unspecified)	10 µM (active)	–
CCCCOc1cc(C(=O)NCCN(CC)CC)c2ccccc2n1	12.6 µM (active)	–
CC(N)C(=O)OC(C)(C)Cc1ccc(Cl)cc1 (stereo unspecified)	15.8 µM (active)	–
CCN(CC)CCOc1ccccc1C(=O)CCc1ccccc1	15.8 µM (active)	–
CN1CCC(N(Cc2cccs2)c2ccccc2)CC1	3.55 µM (active)	–
O=C1NC2CCCCN2C12CCN(CCCN1c3ccccc3CCc3ccc(Cl)cc31)CC2 (stereo unspecified)	4.47 µM (active)	–
CCCCC1C(=O)N(c2ccccc2)N(c2ccc(O)cc2)C1=O (stereo unspecified)	28.2 µM (active)	–
CCCCOc1ccc(C(=O)CCN2CCCCC2)cc1	25.1 µM (active)	–
CN(C)CCCN1c2ccccc2Sc2ccc(C(F)(F)F)cc21	3.16 µM (active)	–
C[C@]12CCC(=O)C=C1C=C[C@@H]1[C@@H]2CC[C@@]2(C)[C@H]1CC[C@@]21CCC(=O)O1	39.8 µM (active)	–
O=C(O)c1cn(-c2ccc(F)cc2)c2cc(N3CCNCC3)c(F)cc2c1=O	–	inactive
c1cc(CN2CCCCC2)cc(OCCCNc2nc3ccccc3s2)c1	12.6 µM (active)	–
Cc1cccc(N(C)C(=S)Oc2ccc3c(c2)C2CCC3C2)c1 (stereo unspecified)	39.8 µM (active)	–
CNCCC(Oc1ccccc1OC)c1ccccc1 (stereo unspecified)	22.4 µM (active)	–
CN1CCCN(C(c2ccccc2)c2ccc(Cl)cc2)CC1 (stereo unspecified)	3.16 µM (active)	–
CCCCOc1ccc(OCCCN2CCOCC2)cc1	25.1 µM (active)	–
OCc1cc(C(O)CNCCCCCCOCCCCc2ccccc2)ccc1O (stereo unspecified)	7.94 µM (active)	–
CC(Oc1c(Cl)cccc1Cl)C1=NCCN1 (stereo unspecified)	39.8 µM (active)	–
CN(C)CCOC1=Cc2ccccc2Sc2ccc(Cl)cc21	15.8 µM (active)	–

Structure (SMILES)	AC50	outcome
CC(C)(C)C(=O)OCOC(=O)C1N2C(=O)CC2S(=O)(=O)C1(C)C (stereo unspecified)	3.98 µM (active)	–
CN1CCN(CCC(=O)N2c3ccccc3Sc3ccc(C(F)(F)F)cc32)CC1	4.47 µM (active)	–
CCN(CC)CCCC(C)Nc1c2ccc(Cl)cc2nc2ccc(OC)cc12 (stereo unspecified)	25.1 µM (active)	–
Cc1ccc(N(CC2=NCCN2)c2cccc(O)c2)cc1	35.5 µM (active)	–
CCC(CN)=C(c1ccccc1)c1ccccc1	17.8 µM (active)	–
COc1ccc2c(c1)c(CC(=O)O)c(C)n2C(=O)c1ccc(Cl)cc1	–	inactive
CC1=C(C)C(=O)C(C(CCCCCC(=O)O)c2ccccc2)=C(C)C1=O (stereo unspecified)	–	inactive
Fc1ccc(C(c2ccc(F)cc2)N2CCN(C/C=C/c3ccccc3)CC2)cc1	12.6 µM (active)	–
CCc1cccc(N(C)C(N)=Nc2cccc3ccccc23)c1	20 µM (active)	–
c1ccc2c(c1)CCc1ccccc1N2	17.8 µM (active)	–
COc1ccc(-n2nc(CCC(=O)N(C)O)cc2-c2ccc(Cl)cc2)cc1	11.2 µM (active)	–
CCc1ccc(C(=O)C(C)CN2CCCCC2)cc1 (stereo unspecified)	39.8 µM (active)	–
CN1CCCN=C1COC(=O)C(O)(c1ccccc1)C1CCCCC1 (stereo unspecified)	12.6 µM (active)	–
O=c1[nH]c2ccccc2n1CCCN1CCN(C(c2ccccc2)c2ccccc2)CC1	12.6 µM (active)	–
OC(CCN1CCCCC1)(c1ccccc1)c1ccccc1	31.6 µM (active)	–
NC(=O)C1(N2CCCCC2)CCN(CCCN2c3ccccc3CCc3ccc(Cl)cc32)CC1	3.98 µM (active)	–
CC(CC1c2ccccc2CCc2ccccc21)CN(C)C (stereo unspecified)	6.31 µM (active)	–
Oc1ccc(CCNCCCCCCNCCc2ccccc2)cc1O	1.12 µM (active)	–
CN(C)CCOC(c1ccccc1)c1ccc(Br)cc1 (stereo unspecified)	11.2 µM (active)	–

Settings: Ebola virus entry assay, ratio channel

Structure (SMILES)	AC50	outcome
O=C(Nc1ccccc1)OCC(CN1CCCCC1)OC(=O)Nc1ccccc1 (stereo unspecified)	10 µM (active)	–
CCCCOc1cc(C(=O)NCCN(CC)CC)c2ccccc2n1	10 µM (active)	–
CC(N)C(=O)OC(C)(C)Cc1ccc(Cl)cc1 (stereo unspecified)	14.1 µM (active)	–
CCN(CC)CCOc1ccccc1C(=O)CCc1ccccc1	14.1 µM (active)	–
CN1CCC(N(Cc2cccs2)c2ccccc2)CC1	3.16 µM (active)	–
O=C1NC2CCCCN2C12CCN(CCCN1c3ccccc3CCc3ccc(Cl)cc31)CC2 (stereo unspecified)	3.16 µM (active)	–
CCCCC1C(=O)N(c2ccccc2)N(c2ccc(O)cc2)C1=O (stereo unspecified)	–	inactive
CCCCOc1ccc(C(=O)CCN2CCCCC2)cc1	31.6 µM (active)	–
CN(C)CCCN1c2ccccc2Sc2ccc(C(F)(F)F)cc21	2.82 µM (active)	–
C[C@]12CCC(=O)C=C1C=C[C@@H]1[C@@H]2CC[C@@]2(C)[C@H]1CC[C@@]21CCC(=O)O1	–	inactive
O=C(O)c1cn(-c2ccc(F)cc2)c2cc(N3CCNCC3)c(F)cc2c1=O	–	inactive
c1cc(CN2CCCCC2)cc(OCCCNc2nc3ccccc3s2)c1	12.6 µM (active)	–
Cc1cccc(N(C)C(=S)Oc2ccc3c(c2)C2CCC3C2)c1 (stereo unspecified)	–	inactive
CNCCC(Oc1ccccc1OC)c1ccccc1 (stereo unspecified)	17.8 µM (active)	–
CN1CCCN(C(c2ccccc2)c2ccc(Cl)cc2)CC1 (stereo unspecified)	3.16 µM (active)	–
CCCCOc1ccc(OCCCN2CCOCC2)cc1	22.4 µM (active)	–
OCc1cc(C(O)CNCCCCCCOCCCCc2ccccc2)ccc1O (stereo unspecified)	7.08 µM (active)	–
CC(Oc1c(Cl)cccc1Cl)C1=NCCN1 (stereo unspecified)	–	inactive
CN(C)CCOC1=Cc2ccccc2Sc2ccc(Cl)cc21	12.6 µM (active)	–

Structure (SMILES)	AC50	outcome
CC(C)(C)C(=O)OCOC(=O)C1N2C(=O)CC2S(=O)(=O)C1(C)C (stereo unspecified)	3.16 µM (active)	–
CN1CCN(CCC(=O)N2c3ccccc3Sc3ccc(C(F)(F)F)cc32)CC1	2.82 µM (active)	–
CCN(CC)CCCC(C)Nc1c2ccc(Cl)cc2nc2ccc(OC)cc12 (stereo unspecified)	25.1 µM (active)	–
Cc1ccc(N(CC2=NCCN2)c2cccc(O)c2)cc1	31.6 µM (active)	–
CCC(CN)=C(c1ccccc1)c1ccccc1	17.8 µM (active)	–
COc1ccc2c(c1)c(CC(=O)O)c(C)n2C(=O)c1ccc(Cl)cc1	–	inactive
CC1=C(C)C(=O)C(C(CCCCCC(=O)O)c2ccccc2)=C(C)C1=O (stereo unspecified)	–	inactive
Fc1ccc(C(c2ccc(F)cc2)N2CCN(C/C=C/c3ccccc3)CC2)cc1	11.2 µM (active)	–
CCc1cccc(N(C)C(N)=Nc2cccc3ccccc23)c1	14.1 µM (active)	–
c1ccc2c(c1)CCc1ccccc1N2	–	inactive
COc1ccc(-n2nc(CCC(=O)N(C)O)cc2-c2ccc(Cl)cc2)cc1	10 µM (active)	–
CCc1ccc(C(=O)C(C)CN2CCCCC2)cc1 (stereo unspecified)	–	inactive
CN1CCCN=C1COC(=O)C(O)(c1ccccc1)C1CCCCC1 (stereo unspecified)	12.6 µM (active)	–
O=c1[nH]c2ccccc2n1CCCN1CCN(C(c2ccccc2)c2ccccc2)CC1	3.98 µM (active)	–
OC(CCN1CCCCC1)(c1ccccc1)c1ccccc1	28.2 µM (active)	–
NC(=O)C1(N2CCCCC2)CCN(CCCN2c3ccccc3CCc3ccc(Cl)cc32)CC1	3.55 µM (active)	–
CC(CC1c2ccccc2CCc2ccccc21)CN(C)C (stereo unspecified)	3.98 µM (active)	–
Oc1ccc(CCNCCCCCCNCCc2ccccc2)cc1O	1 µM (active)	–
CN(C)CCOC(c1ccccc1)c1ccc(Br)cc1 (stereo unspecified)	11.2 µM (active)	–
